PABP1 MLLE inh – inhibitors of microRNA-mediated deadenylation, human PABP1 MLLE binding; GST-MLLE / FITC-PAM2 fluorescence polarization; inhibition, % at 20 µM; 360,000 compounds, 0.36% hits; AID 588489; in the data active = inhibition above about 35%, passing the limit was not always enough;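 note: plate controls were DMSO wells with GST-MLLE for no effect and wells lacking GST-MLLE protein for full effect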
Target sequence (P11940 whole entry, looked up): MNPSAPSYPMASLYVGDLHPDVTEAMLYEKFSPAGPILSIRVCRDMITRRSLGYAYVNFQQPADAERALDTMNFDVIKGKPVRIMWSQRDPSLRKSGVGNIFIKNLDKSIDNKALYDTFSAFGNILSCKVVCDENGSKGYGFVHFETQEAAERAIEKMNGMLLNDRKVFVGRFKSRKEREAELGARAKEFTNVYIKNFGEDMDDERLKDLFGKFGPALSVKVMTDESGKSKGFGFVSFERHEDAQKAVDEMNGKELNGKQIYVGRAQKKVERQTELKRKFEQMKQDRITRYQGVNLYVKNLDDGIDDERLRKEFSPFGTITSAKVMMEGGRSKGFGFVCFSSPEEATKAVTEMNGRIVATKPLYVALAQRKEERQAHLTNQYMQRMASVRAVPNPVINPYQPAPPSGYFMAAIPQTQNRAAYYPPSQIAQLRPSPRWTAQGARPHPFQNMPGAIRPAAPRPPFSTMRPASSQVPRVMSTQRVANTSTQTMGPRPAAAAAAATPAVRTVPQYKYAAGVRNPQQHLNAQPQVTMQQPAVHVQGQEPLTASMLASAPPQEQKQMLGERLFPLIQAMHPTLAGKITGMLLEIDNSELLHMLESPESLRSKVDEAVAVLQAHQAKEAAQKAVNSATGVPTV
ALR H2O2 inh – blocks human ALR sulfhydryl oxidase activity. P55789. purified ALR, DTT oxidation, H2O2 HRP-luminol luminescence. inhibition, % (concentration not given with the values). 290,000 compounds, 3.8% hits. AID 485317;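 active = mean replicate inhibition above about 79%, with every replicate also reaching it, limit read from the data; inconclusive = only one of the two criteria met; inactive = mean below limit and not every replicate reaching it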
Efflux pump mplx – antifungal efflux pump inhibition, Nile Red retention; 330,000 compounds, 0.44% hits; S. cerevisiae Candida pump triplex; inhibition, % at 10 µM; AID 485275;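 active = plate passing quality check with inhibition over a set limit, or well fluorescence over plate mean plus 4 SD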;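 note: Nile Red retained in pooled yeast measured as flow cytometry median fluorescence; 0% = buffer negative control and 100% = Enniatin B positive control; higher means more Nile Red kept so more efflux inhibition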
UBC9 SUMO inh – blocks human SUMOylation mediated by UBC9 | HTRF SUMOylation assay, SAE1/SAE2 + UBC9, in vitro | P63279 | inhibition, % at 35 µM | 290,000 compounds, 0.36% hits; in the data active = inhibition above about 50%, passing the limit was not always enough; inconclusive = no clear call, values can overlap the other calls
eIF4H FP inh – inhibitors of RNA binding by human eIF4H; 290,000 compounds, 0.94% hits; AID 2012; Q15056; eIF4H fluorescence polarization binding assay; inhibition, % at 35 µM;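 note: calls also rest on retests at 20 µM and on dose response follow-up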
PABP FP inh – PABP-poly(A) binding inhibition | P11940 | inhibition, % at 35 µM | AID 2014 | 290,000 compounds, 1% hits | PABP-poly(A) RNA binding, fluorescence polarization;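 note: calls also rest on retests at 20 µM and on dose response follow-up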
Active calls of the source: *; ? = inconclusive; · = not tested or not shown. A selection: hits, their analogues and other compounds. The true share with any hit is near 4.7%. Unless noted, the rule behind the calls is not given here.

SMILES	PABP1 MLLE inh	ALR H2O2 inh	Efflux pump mplx	UBC9 SUMO inh	eIF4H FP inh	PABP FP inh
O=C(O)CCCC(=O)Nc1ccn(-c2ccccc2)n1	0	4	0	9	5	0
CCOc1ccc(N2C(=O)Nc3ccccc3C2(O)C(=O)NCc2ccccc2)cc1 (configuration not stated)	-3	92*	0	14	-2	9
COc1cc(NS(=O)(=O)c2ccc(NC(=O)COc3cccc(C)c3)cc2)nc(OC)n1	2	98*	0	8	11	20
Cc1ccccc1NC(=O)/C(=C/c1ccco1)c1ccccc1	6	83*	0	4	-7	-2
Cc1cc(C(=O)N2CCCC(N3CCN(c4cccc(Cl)c4)CC3)C2)no1 (configuration not stated)	-1	80*	0	3	-12	-6
COc1cc2c(cc1OC)C1(Nc3c-2c(-c2ccccc2)nn3-c2ccccc2)C(=O)Nc2ccccc21 (configuration not stated)	-6	4	1.2*	2	-5	0
CC(NC(=O)COC(=O)C1CCCCC1)c1ccccc1 (configuration not stated)	-5	·	0	·	·	·
COc1ccccc1NC(=O)CN1CC(=O)Nc2ccccc21	-12	1	0	35	-9	82*
CN(C)CCc1cc2c(c3c1ccc1ccccc13)OCO2	11	-108	0	7	-9	-9
COc1ccc(OC)c(-c2cc(C(=O)N/N=C(\C)c3cccnc3)c3ccccc3n2)c1	-2	17	0	10	-3	-13
CC[n+]1c(/C=C(/C)SC)sc2ccccc21	46*	39	0	5	4	0
Cc1ccc(NC(=O)COc2ccc3c(c2)OCO3)c(Cl)c1	9	·	0	·	·	·
CCS(=O)(=O)Nc1c(C(=O)O)[nH]c2ccccc12	13	99*	0	39	-2	18
Cc1ccc(N(CC(=O)NC2CCCC2)C(=O)CNC(=O)c2cccs2)c(C)c1	19	·	0	2	1	8
Cc1nc2cc(CO)ccc2n1C	6	-2	0	-11	-1	-15
CCc1nc2c(OCc3ccc(C(=O)N(C)C)cc3)cccn2c1N(C)C(=O)c1ccc(C)cc1	-3	·	·	·	·	·
Cc1ccc(-n2c(N)c(C(=O)N3CCN(C)CC3)sc2=S)cc1	11	3	0	5	11	2
O=C(CN(Cc1ccc(Cl)cc1)C(=O)CNS(=O)(=O)c1ccccc1)NCC1CCCO1 (configuration not stated)	-1	·	0	0	-9	-3
CC(C)(C)c1nn(-c2ccccc2)c2[nH]c(=O)c(CNc3ccc4c(c3)OCCO4)cc12	-8	-20	0	-4	12	7
CN(C(=O)c1ccc(NC(=O)Cc2cccc(NC(=O)C3CCN(C(=O)C4CCCC4)CC3)c2)cc1)C1CC1	0	·	·	·	·	·
O=C(O)C(=O)/C(=C\c1cccc2ccccc12)c1ccc2ccccc2n1	-72	-6	0	32	67*	91*
CC(=O)N1CCN=C1SCc1cccc(Cl)c1	9	100*	0	10	-4	-8
CCOc1ccc(CSc2nc(C)cc(COC)c2C#N)cc1OCC	2	17	0	-6	-13	0
CN(C)CCCn1c(SCC(=O)Nc2nc(-c3cccc(Br)c3)cs2)nc2ccccc2c1=O	-3	99*	0	9	-11	-33
COc1cc(/C=N/n2c(-c3ccccc3)n[nH]c2=S)cc(OC)c1O	2	36	0	-5	-6	-4
SMILES	PABP1 MLLE inh	ALR H2O2 inh	Efflux pump mplx	UBC9 SUMO inh	eIF4H FP inh	PABP FP inh
CCOC(=O)c1sc(=S)n(C)c1N	16	99*	0	-24	0	4
C=CCOC(=O)C1=C[C@H](C2CCCCC2)[C@@H](CCCO)[C@H](OCC)O1	0	-5	·	-7	7	1
O=C(O)CCCC(=O)N1N=C(c2c(-c3ccccc3)c3cc(Cl)ccc3[nH]c2=O)CC1c1cccs1 (configuration not stated)	1	87*	0	17	1	10
CC(C)c1ccc(NC(=O)CSc2nc(=O)n(CCN3CCOCC3)c3c2CCC3)cc1	7	99*	0	·	·	·
CCc1cccc(C)c1NC(=O)CCCN1C(=O)CN(C)C1=O	-32	4	0	·	·	·
CCn1c(SCC(=O)Nc2ccc(C)cc2)nnc1-c1ccccn1	6	0	0	18	-9	-11
Cc1ccc2nc(SCC(=O)N3CCCc4ccccc43)nc(=O)n2c1	9	·	·	·	·	·
COc1ccc2c(c1)CC(C)C/C2=N\NC(=O)c1ccco1 (configuration not stated)	-5	-3	0	-5	-6	-2
CC(C)c1ccc(NC2CCCN(C(=O)c3cnc4ccccn4c3=O)C2)cc1 (configuration not stated)	11	95*	0	4	0	-9
N#C/C(=C\c1c(N2CCN(Cc3ccccc3)CC2)nc2ccccn2c1=O)S(=O)(=O)c1ccccc1	-12	1	0	-6	?	23*
Cc1c(-c2ccccc2)c(-c2ccc(OCCN(C)C)cc2)n2ccccc12	-49	·	·	·	·	·
Cc1cccn2c(=O)c(/C=C(\C#N)S(=O)(=O)c3ccccc3)c(N3CCN(Cc4ccccc4)CC3)nc12	21	-7	0	3	78*	59*
CCOC(=O)C1CCN(C(=O)CN(c2ccc(OC)cc2)S(=O)(=O)c2c(C)noc2C)CC1	18	89*	0	17	-6	-12
CC(C)(C)NC(=O)CSc1nnc(-c2ccccc2)c(-c2ccccc2)n1	-2	9	0	24	-8	-1
CC(C)c1ccc(NC2CCCN(C(=O)c3ccsc3)C2)cc1 (configuration not stated)	-8	98*	0	4	47	-2
COc1cc(/C=C2\C(=N)N3N=C(S(C)(=O)=O)SC3=NC2=O)ccc1OCCOc1ccccc1C	-3	?	0	34	88*	65*
COC(=O)/C=C1/S/C(=N/NC(=O)c2ccccc2OC)NC1=O	-13	97*	0	12	-4	13
Cc1c(NC(=S)NC(=O)c2cccc3ccccc23)cccc1C(=O)O	44*	2	0	5	-10	-9
O=S1(=O)C=C(Sc2nnc(-c3ccccc3)o2)c2ccccc21	8	78*	0	10	2	9
O=Cc1cn[nH]c1-c1cccc([N+](=O)[O-])c1	-5	0	0	-11	-1	-9
COc1ccc(-c2cc(-c3n[nH]c(=S)n3-c3cc(OC)ccc3OC)[nH]n2)cc1	-10	83*	0	-18	-2	-7
CN(c1ccccc1C(=O)NCc1ccco1)S(C)(=O)=O	11	·	0	2	55*	32*
CCN=c1scc(-c2ccc3c(c2)NC(=O)CO3)n1N=C1CCCC1	-42	91*	0	14	-13	-1

Compound activity from PubChem.
